# Reference: PubChem BioAssay AID624101 (Broad Institute, 2012)
# Out of some 70,000 compounds screened, about 120 (0.17%) were called active. The list comes from a sample in which actives are over-represented; it also holds similar structures and randomly drawn compounds. Unmarked numbers belong to inactive results. Cut-off read from the data, not from the text of the source: active = inhibition above about 34%; inconclusive = no clear call, values can overlap the other calls; inactive = below about 11%.
# Molecular target: Isocitrate dehydrogenase [NADP] cytoplasmic (Homo sapiens) (UniProt O75874)
# Sequence (O75874 whole entry R132H): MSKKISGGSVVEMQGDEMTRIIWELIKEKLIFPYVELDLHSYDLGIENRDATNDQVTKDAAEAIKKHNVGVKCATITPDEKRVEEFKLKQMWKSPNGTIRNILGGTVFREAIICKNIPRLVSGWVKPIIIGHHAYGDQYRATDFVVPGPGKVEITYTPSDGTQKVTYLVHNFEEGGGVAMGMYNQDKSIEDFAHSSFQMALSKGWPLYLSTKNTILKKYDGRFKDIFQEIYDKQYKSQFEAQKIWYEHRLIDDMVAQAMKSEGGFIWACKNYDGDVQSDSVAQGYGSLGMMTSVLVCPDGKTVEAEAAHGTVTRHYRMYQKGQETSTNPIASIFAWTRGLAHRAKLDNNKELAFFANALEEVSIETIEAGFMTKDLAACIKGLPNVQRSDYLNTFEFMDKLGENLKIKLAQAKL
# Experiment: PubChem AID 624101;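 note: 0% = DMSO and 100% = no enzyme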
# Details: IDH1 R132H reductase, diaphorase/resazurin fluorescence, 60 min; at 10 µM; stronger effect = higher value
row,SMILES,inhibition [%]
1,COc1ccc(C(=O)Nc2ccc3c(c2)C(=O)N(C)C[C@@H](OC)[C@H](C)CN(C(C)=O)[C@@H](C)CO3)cc1,0.119
2,COc1ccc(NC(=O)N[C@H]2CC[C@H](CCn3cc(-c4ccccc4F)nn3)O[C@H]2CO)cc1,-0.29
3,CCC(=O)Nc1ccc2c(c1)C(=O)N(C)C[C@H](OC)[C@H](C)CN(Cc1ccccc1F)[C@H](C)CO2,0.217
4,CO[C@@H]1CN(C)C(=O)c2ccc(NS(C)(=O)=O)cc2OC[C@H](C)NC[C@H]1C,0.02
5,C[C@H](CO)N1C[C@H](C)[C@H](CN(C)C(=O)C2CCOCC2)Oc2ncc(-c3ccccc3)cc2C1=O,0.163
6,Cc1ccc(S(=O)(=O)N[C@H]2CC[C@H](CC(=O)O)O[C@H]2CO)cc1,-0.244
7,CO[C@@H]1CN(C)C(=O)c2cc(NC(=O)c3ccc(F)cc3)ccc2OC[C@H](C)N(C(=O)CN(C)C)C[C@H]1C,-0.235
8,CC(C)NC(=O)N[C@H]1CC[C@@H](CC(=O)NCc2ccc(Oc3ccccc3)cc2)O[C@@H]1CO,-0.181
9,CO[C@@H]1CN(C)C(=O)c2cc(NC(C)=O)ccc2OC[C@H](C)N(Cc2ccccn2)C[C@H]1C,0.0735
10,O=C(Cc1ccncc1)NCC[C@H]1CC[C@H](NC(=O)C2CC2)[C@H](CO)O1,0.014
11,CO[C@@H]1CN(C)C(=O)c2cc(NS(=O)(=O)CC(F)(F)F)ccc2OC[C@@H](C)N(Cc2ccccn2)C[C@H]1C,0.0375
12,CCCc1cn(CC[C@@H]2CC[C@H](NS(=O)(=O)c3ccccc3Cl)[C@H](CO)O2)nn1,-0.0115
13,CO[C@@H]1CN(C)C(=O)c2cc(NC(=O)c3ccccc3F)ccc2OC[C@H](C)NC[C@@H]1C,0.217
14,Cc1cccc(S(=O)(=O)N[C@H]2CC[C@@H](CCNS(=O)(=O)c3ccccc3F)O[C@H]2CO)c1,0.059
15,CO[C@H]1CN(C)C(=O)c2ccc(NS(=O)(=O)c3ccccc3C)cc2OC[C@H](C)NC[C@H]1C,-0.186
16,COCC(=O)Nc1ccc2c(c1)OC[C@H](C)N(C(=O)COC)C[C@@H](C)[C@H](OC)CN(C)C2=O,-0.0515
17,Cc1noc(C)c1S(=O)(=O)Nc1ccc2c(c1)C(=O)N([C@H](C)CO)C[C@H](C)[C@H](CN(C)S(C)(=O)=O)OCCCC[C@H](C)O2,2.45
18,O=C(Nc1ccc(C(F)(F)F)cc1)N[C@@H]1CC[C@H](CCNC(=O)c2ccccc2F)O[C@H]1CO,0.069
19,CO[C@@H]1CN(C)C(=O)c2cc(NS(=O)(=O)c3ccccc3C)ccc2OC[C@@H](C)N(S(C)(=O)=O)C[C@@H]1C,-0.22
20,O=C(Nc1cccc(Cl)c1)N[C@H]1CC[C@H](CCNC(=O)C2CCOCC2)O[C@H]1CO,0.082
21,CO[C@H]1CC[C@@H]2CCOc3c(C#N)cccc3C(=O)N(C)CCCC(=O)N(C)C[C@@H]1O2,-0.199
22,O=C(C[C@@H]1C[C@H]2c3cc(NC(=O)Nc4ccccc4F)ccc3O[C@H]2[C@@H](CO)O1)NC1CCCCC1,-0.261
23,O=C(N[C@H]1CC[C@@H](CCNS(=O)(=O)c2ccccc2)O[C@H]1CO)c1cccnc1,-0.222
24,COCC(=O)Nc1ccc2c(c1)[C@H]1C[C@H](CC(=O)OC)O[C@@H](CO)[C@H]1O2,-0.0115
25,C/C=C/c1cnc2c(c1)C(=O)N([C@@H](C)CO)C[C@@H](C)[C@@H](CN(C)C(=O)c1cnccn1)O2,-1.79
26,CCCC(=O)Nc1ccc2c(c1)OC[C@H](C)N(S(=O)(=O)c1cn(C)cn1)C[C@@H](C)[C@H](OC)CN(C)C2=O,-0.504

row,SMILES,inhibition [%]
1,CO[C@H]1CN(C)C(=O)c2ccc(NC(=O)C3CCC3)cc2OC[C@@H](C)N(Cc2ccccn2)C[C@H]1C,0.331
2,CCC(=O)Nc1ccc2c(c1)OC[C@@H](C)N(CC1CC1)C[C@H](C)[C@H](OC)CN(C)C2=O,0.102
3,O=C(C[C@H]1CC[C@H](NC(=O)C2CCC2)[C@@H](CO)O1)Nc1nccs1,0.192
4,CCCC(=O)Nc1ccc2c(c1)OC[C@H](C)N(CCC(F)(F)F)C[C@@H](C)[C@H](OC)CN(C)C2=O,-0.114
5,O=C(N[C@@H]1CC[C@@H](CCn2cc(-c3ccccn3)nn2)O[C@@H]1CO)c1ccccc1,0.105
6,C[C@@H]1CN([C@@H](C)CO)S(=O)(=O)c2ccc(C#Cc3ccncc3)cc2O[C@@H]1CN(C)S(=O)(=O)c1ccccc1,-0.653
7,COc1cccc(S(=O)(=O)Nc2ccc3c(c2)C(=O)N(C)C[C@@H](OC)[C@H](C)CN(C(=O)Cc2cccnc2)[C@H](C)CO3)c1,0.018
8,CO[C@H]1CN(C)C(=O)c2cc(NC(=O)Nc3ccccc3)ccc2OC[C@@H](C)N(C(=O)Nc2c(C)noc2C)C[C@@H]1C,-0.138
9,O=C(Nc1ccc2c(c1)OCO2)N[C@@H]1CC[C@H](CC(=O)N2CCN(c3ccccc3)CC2)O[C@@H]1CO,-0.0065
10,COc1ccccc1CNC(=O)C[C@@H]1C[C@H]2c3cc(NC(=O)CN(C)C)ccc3O[C@H]2[C@@H](CO)O1,-0.208
11,O=C(C[C@H]1CC[C@@H](NC(=O)Nc2ccc(C(F)(F)F)cc2)[C@H](CO)O1)NCc1cc(F)cc(F)c1,0.19
12,CO[C@H]1CN(C)C(=O)c2cc(NS(=O)(=O)CC(F)(F)F)ccc2OC[C@@H](C)N(Cc2nccs2)C[C@@H]1C,0.457
13,CO[C@H]1CN(C)C(=O)c2cc(NS(=O)(=O)c3ccc(C)cc3)ccc2OC[C@H](C)NC[C@H]1C,0.218
14,CCCC#Cc1ccc2c(c1)O[C@@H](CN(C)CCC)[C@@H](C)CN([C@H](C)CO)S2(=O)=O,-0.176
15,C/C=C/c1ccc2c(c1)O[C@H](CN(C)C(=O)Cc1cccnc1)[C@@H](C)CN([C@H](C)CO)S2(=O)=O,9.7
16,CC(=O)N(C)C[C@H]1Oc2cc(-c3ccc(C)cc3)ccc2S(=O)(=O)N([C@@H](C)CO)C[C@@H]1C,5.52
17,O=C(NCC[C@@H]1CC[C@@H](NS(=O)(=O)c2cccc(F)c2)[C@H](CO)O1)C1CC1,0.164
18,CO[C@H]1CN(C)C(=O)c2cc(NC(=O)C3CC3)ccc2OC[C@@H](C)NC[C@H]1C,-0.162
19,CC(=O)N[C@H]1CC[C@H](CCNC(=O)C2CC2)O[C@H]1CO,0.591
20,O=C(NCC[C@@H]1CC[C@H](NC(=O)C2CC2)[C@@H](CO)O1)c1cc(Cl)cc(Cl)c1,0.406
21,O=C(Cc1ccncc1)NCC[C@H]1CC[C@@H](NC(=O)Nc2ccc(Cl)cc2)[C@@H](CO)O1,0.092
22,COCC(=O)Nc1ccc2c(c1)OC[C@@H](C)N(C(=O)c1ccncc1)C[C@@H](C)[C@@H](OC)CN(C)C2=O,-0.0035
23,CO[C@H]1CN(C)C(=O)c2ccc(NC(=O)C3CC3)cc2OC[C@@H](C)N(C(=O)c2ccccn2)C[C@@H]1C,0.315
24,CO[C@H]1CN(C)C(=O)c2ccc(NS(=O)(=O)c3cn(C)cn3)cc2OC[C@H](C)N(C)C[C@H]1C,-0.0025
25,CO[C@@H]1CN(C)C(=O)c2cc(NC(C)=O)ccc2OC[C@H](C)N(Cc2ccccc2F)C[C@@H]1C,-0.198
26,COc1cccc(-c2ccc3c(c2)O[C@H](CN(C)C(=O)C2CCOCC2)[C@H](C)CN([C@H](C)CO)S3(=O)=O)c1,-1.58

row,SMILES,inhibition [%]
1,O=C(NCC[C@@H]1CC[C@H](NS(=O)(=O)c2cccc(F)c2)[C@H](CO)O1)c1cnccn1,-0.0355
2,C[C@H]1CN([C@@H](C)CO)C(=O)c2cc(-c3ccccc3F)cnc2O[C@H]1CN(C)C(=O)C1CCOCC1,0.288
3,Cc1ccc(S(=O)(=O)NCC[C@H]2CC[C@@H](NS(=O)(=O)c3ccccc3Cl)[C@H](CO)O2)cc1,0.263
4,CO[C@@H]1CN(C)C(=O)c2ccc(NS(=O)(=O)c3ccc(Cl)cc3)cc2OC[C@H](C)N(C(=O)NC(C)C)C[C@H]1C,0.21
5,CO[C@H]1CN(C)C(=O)c2ccc(NC(=O)c3nc4ccccc4s3)cc2OC[C@@H](C)N(Cc2cncnc2)C[C@H]1C,-1.03
6,CO[C@H]1CN(C)C(=O)c2ccc(NC(=O)c3ccc4c(c3)OCO4)cc2OC[C@@H](C)NC[C@@H]1C,0.0335
7,CO[C@@H]1CN(C)C(=O)c2ccc(NC(=O)C3CC3)cc2OC[C@H](C)N(C(=O)c2ccccc2)C[C@@H]1C,0.146
8,CO[C@@H]1CN(C)C(=O)c2ccc(NC(=O)c3ccc(F)cc3)cc2OC[C@H](C)N(C)C[C@H]1C,0.002
9,Cc1ccc(S(=O)(=O)NCC[C@H]2CC[C@H](NC(=O)c3ccccn3)[C@@H](CO)O2)cc1,-0.44
10,O=C(N[C@H]1CC[C@@H](CCNS(=O)(=O)c2ccccc2)O[C@@H]1CO)c1cnccn1,-0.078
11,C[C@H](NC(=O)N(C)C[C@@H]1OCc2ccccc2-c2ccccc2C(=O)N([C@H](C)CO)C[C@@H]1C)c1ccccc1,-1.38
12,O=C(C[C@H]1C[C@H]2c3cc(NS(=O)(=O)c4ccc(F)cc4)ccc3O[C@H]2[C@H](CO)O1)NCc1cc(F)ccc1F,-0.236
13,CN(C)C(=O)C[C@@H]1CC[C@@H](NS(=O)(=O)c2ccccc2)[C@H](CO)O1,-0.243
14,COc1ccccc1CNC(=O)C[C@H]1C[C@@H]2c3cc(NC(=O)c4ccc5c(c4)OCO5)ccc3O[C@@H]2[C@H](CO)O1,-0.69
15,CCC(=O)Nc1ccc2c(c1)C(=O)N(C)C[C@H](OC)[C@H](C)CN(C(=O)c1ccccc1F)[C@@H](C)CO2,-0.083
16,CS(=O)(=O)Nc1ccc2c(c1)[C@H]1C[C@H](CC(=O)NC3CCCC3)O[C@@H](CO)[C@H]1O2,-0.18
17,C[C@@H]1CN([C@@H](C)CO)S(=O)(=O)c2ccc(C#Cc3ccccc3)cc2O[C@@H]1CN(C)C(=O)C1CC1,-0.265
18,CCS(=O)(=O)N[C@@H]1CC[C@@H](CC(=O)NCC2CC2)O[C@H]1CO,-0.0912
19,CCCNC(=O)C[C@H]1C[C@@H]2c3cc(NC(=O)C4CCOCC4)ccc3O[C@@H]2[C@H](CO)O1,0.074
20,O=C(C[C@@H]1C=C[C@@H](NC(=O)c2ccccc2)[C@H](CO)O1)NCCc1ccncc1,0.0765
21,C[C@@H]1CN([C@H](C)CO)S(=O)(=O)c2ccc(-c3ccc(C(=O)N(C)C)cc3)cc2O[C@@H]1CN(C)C(=O)Nc1ccccc1F,0.371
22,C[C@@H]1CCCCO[C@@H](CN(C)C(=O)Nc2ccc(C(F)(F)F)cc2)[C@H](C)CN([C@H](C)CO)C(=O)c2cc(NC(=O)C3CCCCC3)ccc2O1,1.02
23,CO[C@@H]1CN(C)C(=O)c2ccc(NC(C)=O)cc2OC[C@@H](C)N(Cc2ccc(-c3ccccn3)cc2)C[C@H]1C,-0.357
24,CO[C@@H]1CN(C)C(=O)c2cc(NC(=O)Nc3cc(F)ccc3F)ccc2OC[C@H](C)N(C)C[C@@H]1C,-0.288
25,CN1CCN(C(=O)C[C@H]2C[C@H]3c4cc(NC(=O)Nc5ccccc5F)ccc4O[C@H]3[C@H](CO)O2)CC1,-0.523
